According to PubChem BioAssay AID1159580 (chemical genetic matrix, 2015):
Screen size: about 5,500 compounds; about 2,000 (36%) were called active. Inconclusive results (about 18%) are left out. Cut-off read from the data, not from the text of the source: active = normalized growth mostly below about 0.91 (no sharp cut-off); inconclusive = no clear call, values can overlap the other calls; inactive = mostly above about 0.92. The list shows a part of the results.

Test: chemical genetic growth profiling, strain panel (AID 1159580);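 note: tested at 20 µM; growth read once vehicle control cultures reached saturation at 30 °C; 1 = growth at the plate median or of vehicle wells; lower values mean less growth of the strain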
Conditions: growth OD

Measured: normalized growth

CCCCC(CC)CN=C(N)NC(N)=NCCCCCCN=C(N)NC(N)=NCC(CC)CCCC (centres undefined)
active: S. cerevisiae deletion strains, locus YKL009W, strain mrt4, stronger effect = lower value 0.0745 | S. cerevisiae deletion strains, locus YKL068W, stronger effect = lower value 0.0576 | S. cerevisiae deletion strains, locus YKL085W, strain MDH1 (second series), stronger effect = lower value 0.0564 | S. cerevisiae deletion strains, locus YKL085W, strain MDH1, stronger effect = lower value 0.0564 | S. cerevisiae deletion strains, locus YKL160W, strain elf1, stronger effect = lower value 0.0635 | S. cerevisiae deletion strains, locus YKL190W, strain CNB1, stronger effect = lower value 0.05 | S. cerevisiae deletion strains, locus YKR001C, strain vps1, stronger effect = lower value 0.0639 | S. cerevisiae deletion strains, locus YKR026C, strain gcn3, stronger effect = lower value 0.0659 | S. cerevisiae deletion strains, locus YKR091W, strain srl3, stronger effect = lower value 0.0594 | S. cerevisiae deletion strains, locus YLL001W, strain dnm1, stronger effect = lower value 0.0606 | S. cerevisiae deletion strains, locus YLL026W, stronger effect = lower value 0.0577 | S. cerevisiae deletion strains, locus YLL041C, strain sdh2, stronger effect = lower value 0.0581 | S. cerevisiae deletion strains, locus YLR027C, strain aat2, stronger effect = lower value 0.0557 | S. cerevisiae deletion strains, locus YLR039C, strain RIC1, stronger effect = lower value 0.0876 | S. cerevisiae deletion strains, locus YLR058C, strain SHM2, stronger effect = lower value 0.0571 | S. cerevisiae deletion strains, locus YLR102C, strain apc9, stronger effect = lower value 0.0596 | S. cerevisiae deletion strains, locus YLR113W, strain HOG1, stronger effect = lower value 0.113 | S. cerevisiae deletion strains, locus YLR221C, strain rsa3, stronger effect = lower value 0.0636 | S. cerevisiae deletion strains, locus YLR258W, strain gsy2, stronger effect = lower value 0.0577 | S. cerevisiae deletion strains, locus YLR262C, strain YPT6 (second series), stronger effect = lower value 0.0725 | S. cerevisiae deletion strains, locus YLR262C, strain YPT6, stronger effect = lower value 0.104 | S. cerevisiae deletion strains, locus YLR268W, strain sec22, stronger effect = lower value 0.0602 | S. cerevisiae deletion strains, locus YLR320W, strain mms22, stronger effect = lower value 0.0987 | S. cerevisiae deletion strains, locus YLR330W, strain CHS5, stronger effect = lower value 0.0561 | S. cerevisiae deletion strains, locus YLR342W, strain FKS1 (second series), stronger effect = lower value 0.0721 | S. cerevisiae deletion strains, locus YLR342W, strain FKS1, stronger effect = lower value 0.0635 | S. cerevisiae deletion strains, locus YLR357W, strain rsc2, stronger effect = lower value 0.127 | S. cerevisiae deletion strains, locus YLR370C, strain arc18, stronger effect = lower value 0.0632 | S. cerevisiae deletion strains, locus YLR371W, strain rom2, stronger effect = lower value 0.0612 | S. cerevisiae deletion strains, locus YLR384C, strain iki3, stronger effect = lower value 0.0589 | S. cerevisiae deletion strains, locus YLR418C, strain cdc73, stronger effect = lower value 0.0906 | S. cerevisiae deletion strains, locus YML016C, strain PPZ1, stronger effect = lower value 0.0539 | S. cerevisiae deletion strains, locus YML032C, strain rad52, stronger effect = lower value 0.0626 | S. cerevisiae deletion strains, locus YML120C, strain ndi1, stronger effect = lower value 0.0582 | S. cerevisiae deletion strains, locus YML124C, strain tub3, stronger effect = lower value 0.058 | S. cerevisiae deletion strains, locus YMR058W, strain fet3, stronger effect = lower value 0.0606 | S. cerevisiae deletion strains, locus YMR078C, strain ctf18, stronger effect = lower value 0.0695 | S. cerevisiae deletion strains, locus YMR125W, strain sto1, stronger effect = lower value 0.0772 | S. cerevisiae deletion strains, locus YMR129W, stronger effect = lower value 0.0584 | S. cerevisiae deletion strains, locus YMR205C, strain PFK2, stronger effect = lower value 0.0839 | S. cerevisiae deletion strains, locus YMR223W, strain ubp8, stronger effect = lower value 0.0589 | S. cerevisiae deletion strains, locus YMR231W, strain pep5, stronger effect = lower value 0.0657 | S. cerevisiae deletion strains, locus YMR263W, strain SAP30, stronger effect = lower value 0.0593 | S. cerevisiae deletion strains, locus YMR307W, strain GAS1, stronger effect = lower value 0.118 | S. cerevisiae deletion strains, locus YNL067W, strain RPL9B, stronger effect = lower value 0.051 | S. cerevisiae deletion strains, locus YNL071W, strain lat1, stronger effect = lower value 0.0619 | S. cerevisiae deletion strains, locus YNL128W, strain TEP1, stronger effect = lower value 0.0666 | S. cerevisiae deletion strains, locus YNL183C, strain NPR1, stronger effect = lower value -0.00134 | S. cerevisiae deletion strains, locus YNL209W, strain ssb2, stronger effect = lower value 0.0592 | S. cerevisiae deletion strains, locus YNL233W, strain BNI4, stronger effect = lower value 0.06 | S. cerevisiae deletion strains, locus YNL248C, strain rpa49, stronger effect = lower value 0.0743 | S. cerevisiae deletion strains, locus YNL250W, strain rad50, stronger effect = lower value 0.0631 | S. cerevisiae deletion strains, locus YNL271C, strain bni1, stronger effect = lower value 0.0667 | S. cerevisiae deletion strains, locus YNL298W, strain CLA4, stronger effect = lower value 0.0608 | S. cerevisiae deletion strains, locus YNL307C, strain MCK1, stronger effect = lower value 0.0671 | S. cerevisiae deletion strains, locus YNL322C, strain KRE1 (second series), stronger effect = lower value 0.0646 | S. cerevisiae deletion strains, locus YNL322C, strain KRE1, stronger effect = lower value 0.05 | S. cerevisiae deletion strains, locus YNR049C, strain mso1, stronger effect = lower value 0.058 | S. cerevisiae deletion strains, locus YNR052C, strain pop2, stronger effect = lower value 0.0629 | S. cerevisiae deletion strains, locus YOL006C, strain TOP1, stronger effect = lower value 0.124 | S. cerevisiae deletion strains, locus YOL012C, strain htz1 0.144 | S. cerevisiae deletion strains, locus YOL147C, strain pex11, stronger effect = lower value 0.058 | S. cerevisiae deletion strains, locus YOR001W, strain rrp6, stronger effect = lower value 0.0671 | S. cerevisiae deletion strains, locus YOR061W, strain CKA2, stronger effect = lower value 0.0521 | S. cerevisiae deletion strains, locus YOR069W, strain VPS5, stronger effect = lower value 0.0535 | S. cerevisiae deletion strains, locus YOR070C, strain gyp1, stronger effect = lower value 0.0584 | S. cerevisiae deletion strains, locus YOR080W, strain dia2, stronger effect = lower value 0.0635 | S. cerevisiae deletion strains, locus YOR083W, strain WHI5, stronger effect = lower value 0.0619 | S. cerevisiae deletion strains, locus YOR106W, strain vam3, stronger effect = lower value 0.0658 | S. cerevisiae deletion strains, locus YOR136W, strain idh2, stronger effect = lower value 0.0692 | S. cerevisiae deletion strains, locus YOR144C, strain elg1, stronger effect = lower value 0.0567 | S. cerevisiae deletion strains, locus YOR184W, strain ser1, stronger effect = lower value 0.0701 | S. cerevisiae deletion strains, locus YOR231W, strain MKK1, stronger effect = lower value 0.0983 | S. cerevisiae deletion strains, locus YOR265W, strain rbl2, stronger effect = lower value 0.0559 | S. cerevisiae deletion strains, locus YOR270C, strain vph1, stronger effect = lower value 0.0983 | S. cerevisiae deletion strains, locus YOR290C, strain snf2, stronger effect = lower value 0.0664 | S. cerevisiae deletion strains, locus YOR316C, strain cot1, stronger effect = lower value 0.0588 | S. cerevisiae deletion strains, locus YPL051W, strain arl3, stronger effect = lower value 0.0606 | S. cerevisiae deletion strains, locus YPL055C, strain LGE1, stronger effect = lower value 0.0672 | S. cerevisiae deletion strains, locus YPL078C, strain atp4, stronger effect = lower value 0.0617 | S. cerevisiae deletion strains, locus YPL106C, strain sse1, stronger effect = lower value 0.0996 | S. cerevisiae deletion strains, locus YPL240C, strain hsp82, stronger effect = lower value 0.0572 | S. cerevisiae deletion strains, locus YPL256C, strain CLN2, stronger effect = lower value 0.111 | S. cerevisiae deletion strains, locus YPR119W, strain clb2, stronger effect = lower value 0.0609 | S. cerevisiae deletion strains, locus YPR141C, strain kar3, stronger effect = lower value 0.0639 | S. cerevisiae deletion strains, locus YPR163C, strain tif3, stronger effect = lower value 0.0715 | S. cerevisiae deletion strains, locus YPR167C, strain met16, stronger effect = lower value 0.0622 | S. cerevisiae deletion strains, strain wtn01, stronger effect = lower value 0.0578 | S. cerevisiae strains, strain wild type, stronger effect = lower value 0.0505
